# Many of the other results were omitted from the sample, so hits are more common in it than they were.
# Cruzain Triton = cruzain (T. cruzi) inhibition with detergent | P25779 | purified cruzain, Z-FR-AMC fluorescence, 0.01% Triton | Potency, µM, for the others: max response, negative = inhibition, usual class: inhibitors | actives 0.43% (n = 200,000) | AID 1478;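 also: plate controls were neutral wells for no effect and buffer without enzyme for full effect; nearly all actives have a fitted effect of over 40% in size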
#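 In this qHTS format, compounds are incubated with 1.5 nM cruzain for 15 min at room temperature before 2 uM Z-FR-AMC is added. Release of AMC is followed at 360/450 nm, and progress is taken as the 60 s fluorescence difference.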
# Cruzain inh noDet = blocks cruzain activity in detergent-free assay; P25779; purified cruzain, Z-FR-AMC fluorescence, no detergent; Potency, µM, for inactives: max response, negative = inhibition, usual class: inhibitors; actives 2.3% (n = 200,000); AID 1476;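 also: plate controls were enzyme without inhibitor for no effect and buffer without enzyme for full effect; nearly all actives have a fitted effect of over 40% in size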
#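 Purified cruzain at 1.5 nM, pre-incubated 15 min with compound at room temperature in 100 mM sodium acetate pH 5.5, 5 mM DTT, 0.00005% Triton X-100. Reaction started with 2 uM Z-FR-AMC; AMC fluorescence increase over 60 s gives rate.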
# Giardia FBPA inh-1 = Giardia lamblia aldolase inhibition; purified Giardia FBPA; Potency, µM (doses to about 59.6 µM), for the others: top-dose activity, negative = inhibition, usual class: inhibitors; actives 0.71% (n = 290,000); AID 2451; also: nearly all actives have a fitted effect of over 55% in size
# Target sequence (A8B2U2 whole entry, looked up): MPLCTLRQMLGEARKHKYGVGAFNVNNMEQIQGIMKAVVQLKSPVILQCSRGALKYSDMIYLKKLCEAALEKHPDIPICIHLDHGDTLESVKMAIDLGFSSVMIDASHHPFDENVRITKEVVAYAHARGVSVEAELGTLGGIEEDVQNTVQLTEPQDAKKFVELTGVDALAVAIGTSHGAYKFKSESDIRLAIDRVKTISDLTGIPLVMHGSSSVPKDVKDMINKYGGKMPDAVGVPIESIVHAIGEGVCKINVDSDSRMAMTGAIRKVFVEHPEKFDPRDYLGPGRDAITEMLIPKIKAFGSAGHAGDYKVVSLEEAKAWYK
#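 Giardia FBPA (40 nM reagent) was preincubated 10 min at RT with compound (up to 57.5 uM final), then substrate plus GAPDH/TPI/NAD/arsenate coupling system with diaphorase/resazurin was added; resorufin fluorescence (525/598 nm) was read after 20 min.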
# Giardia growth = blocks growth of Giardia lamblia trophozoites; shares compounds with Giardia FBPA inh-1; Giardia lamblia trophozoite growth inhibition; Potency, µM (top dose mostly 57.5 µM), inactives show at the top dose activity change, negative = inhibition, actives largely listed as inhibitors; actives 5% (n = 1,500); AID 2785;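 also: trophozoites exposed to compound for 48 h at 37 °C; nearly all actives have a fitted effect of over 70% in size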
# Mammal cell tox = counter-screen for Giardia aldolase inhibitors: mammalian cell toxicity | shares compounds with Giardia FBPA inh-1 | mammalian cell viability counter-screen, qHTS | Potency, µM (top dose mostly 57.5 µM), without a hit: at the highest dose viability change, negative = toxicity, actives largely listed as inhibitors | actives 4% (n = 1,500) | AID 2786;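 also: Chinese hamster ovary cells used as mammalian cytotoxicity surrogate; viability measured as cellular ATP by luminescence; compound exposure lasted 48 h before reading; nearly all actives have a fitted effect of over 60% in size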
# Giardia FBPA inh-2 = confirmation of Giardia fructose-bisphosphate aldolase inhibitors; shares compounds with Giardia FBPA inh-1; purified Giardia aldolase enzyme activity, qHTS; Potency, µM (doses to about 57.5 µM), for the others: top-dose activity change, negative = inhibition, hits mostly inhibitors; actives 5% (n = 1,500); also: nearly all actives have a fitted effect of over 45% in size
# Rabbit FBPA inh = blocks rabbit muscle aldolase in Giardia aldolase selectivity test. shares compounds with Giardia FBPA inh-1. Rabbit muscle FBPA enzyme inhibition, selectivity counter-screen. Potency, µM (series often up to 57.5 µM), without a hit: top-dose activity, negative = inhibition, most hits filed as inhibitors. actives 4% (n = 1,500); also: nearly all actives have a fitted effect of over 60% in size
# Target sequence (P00883 whole entry, looked up): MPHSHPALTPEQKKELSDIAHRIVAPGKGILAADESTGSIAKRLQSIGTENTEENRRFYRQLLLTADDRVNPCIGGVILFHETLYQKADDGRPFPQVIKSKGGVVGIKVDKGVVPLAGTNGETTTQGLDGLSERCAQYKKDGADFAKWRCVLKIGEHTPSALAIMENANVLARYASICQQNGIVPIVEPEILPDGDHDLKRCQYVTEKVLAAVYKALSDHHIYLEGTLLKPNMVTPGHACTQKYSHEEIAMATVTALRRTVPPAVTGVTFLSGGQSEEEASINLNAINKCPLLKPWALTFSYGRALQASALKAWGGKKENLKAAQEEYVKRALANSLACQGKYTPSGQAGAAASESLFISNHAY
# GAPDH counter = counter-screen for Giardia aldolase inhibitors: GAPDH coupling enzyme. shares compounds with Giardia FBPA inh-1. GAPDH coupling enzyme counterscreen, biochemical, qHTS. Potency, µM (doses to about 57.5 µM), for the others: at the highest dose activity change, negative = inhibition, most hits filed as inhibitors. actives 6% (n = 1,500); also: nearly all actives have a fitted effect of over 55% in size
# Starred values were filed as active, the others as inactive; ? = inconclusive; . = no result shown; [ ] = remark or other dose. Calls follow the shape of the dose curve; as a rule, active = well fitted curve in the direction sought with a large enough effect; inconclusive = small, poorly fitted or top-dose-only effect, or another doubt; inactive = no such curve, though single readings can be large; an effect the other way counts as inactive or inconclusive. Unless noted, % is scaled to controls: 0 for no effect and ±100 for the full control effect; potency is read from the fitted curve at half-maximal effect.
SMILES,Cruzain Triton,Cruzain inh noDet,Giardia FBPA inh-1,Giardia growth,Mammal cell tox,Giardia FBPA inh-2,Rabbit FBPA inh,GAPDH counter
CC1=Nc2cccc3cccc(c23)N1,-2.3%,-16.1%,5.9%,.,.,.,.,.
O=C(O)[C@H](Cc1c[nH]c2ccccc12)N1C(=O)C2=CCCC=C2C1=O,.,.,3.8%,.,.,.,.,.
COc1cc(-c2noc(-c3ccc(NCc4ccco4)c([N+](=O)[O-])c3)n2)cc(OC)c1OC,-6.6%,?,.,.,.,.,.,.
COc1ccc(OC)c(CNc2ncnc3onc(-c4ccc(Cl)cc4)c23)c1,-2.4%,-5.2%,.,.,.,.,.,.
c1ncc(CCCC2CCNCC2)[nH]1,.,.,-19.4%,.,.,.,.,.
c1ccc(CN=C2NN=C(c3cc4ccccc4o3)CS2)cc1,-15.8%,?,11.4%,.,.,.,.,.
O=C(N/N=C/C=C/c1cccc([N+](=O)[O-])c1)c1ccncc1,.,.,15.8µM*,28.2µM*,-4.5%,3.4%,-4.1%,4.7%
CCNC(=S)NS(=O)(=O)c1ccc(Cl)cc1,-8.0%,-1.4%,7.08µM*,25.1%,-3.4%,5.2%,1.0%,9.7%
Cc1cc(C)cc(N2C(=O)CSC23C(=O)N(CC(=O)NC2CCCCC2)c2ccccc23)c1 (stereo not drawn),-3.4%,-10.5%,.,.,.,.,.,.
C[C@@H](NC(=O)C1(N)CCCC1)C(=O)O,2.1%,10.2%,.,.,.,.,.,.
O=C(NC(=S)Nc1ccccn1)c1cncc(Br)c1,-3.8%,-3.1%,-25.9%,.,.,.,.,.
CC(=O)Nc1nc(NC(C)=O)c2[nH]c(CO)nc2n1,1.2%,7.8%,.,.,.,.,.,.
Cc1cccnc1NC(=S)NC(=O)c1cncc(Br)c1,3.2%,0.5%,9.98µM*,-1.8%[38.3 µM],-8.4%,0.0%,-6.0%,-1.0%
O=C(N/N=C/c1ccccn1)c1ccc2nc[nH]c2c1,.,.,15.8µM*,8.0%[10.4 µM],4.7%,5.4%,4.0%,-8.4%
CC(=O)Cc1nsc(NC(=O)c2ccc(-c3cccc(C(F)(F)F)c3)o2)n1,4.0%,3.5%,2.1%,.,.,.,.,.
Cc1nc2ccc3nc(NC(=O)c4ccc5c(c4)OCCO5)sc3c2s1,3.2%,-4.5%,4.7%,.,.,.,.,.
O=c1cnc2cncnc2n1Cc1ccccc1Cl,4.3%,19.5%,-3.3%,.,.,.,.,.
O=C(NC(=S)Nc1ccccn1)c1cccc([N+](=O)[O-])c1,.,.,15.8µM*,?,-7.3%,4.7%,6.2%,13.4%
CCc1nnc(/N=C/c2c(O)n(-c3ccc(Cl)cn3)c(=O)c3ccccc23)s1,-7.5%,?,0.1%,.,.,.,.,.
Cc1cccc(Cn2c(=O)n(CCc3ccccc3)c(=O)c3c(C)c(C)sc32)c1,-2.0%,-9.8%,.,.,.,.,.,.
COc1ccc(N2CCN(CC(O)COC(c3ccc(F)cc3)c3ccc(F)cc3)CC2)cc1 (stereo not drawn),.,.,15.8µM*,4.0%[10.4 µM],13.1%,-7.5%,-8.0%,3.4%
CCc1ccc(S(=O)(=O)NCc2ccc3c(c2)CCN3C(=O)c2ccc(C)cc2)cc1,-2.7%,?,.,.,.,.,.,.
Cc1c(C#N)c(O)n(CCO)c(=O)c1N=Nc1ccc2c(c1)COC2=O,.,.,19.9µM*,?,-5.2%,?,-28.4%,-21.5%
CC(=O)c1ccc(N2CCN(C(=O)C3CCN(S(=O)(=O)c4c(C)noc4/C=C/c4ccccc4F)CC3)CC2)cc1,-3.8%,-11.9%,.,.,.,.,.,.
Cc1ccc(-c2c(C(=O)N3CCN(c4cc(Cl)ccc4C)CC3)oc(=O)c3ccccc23)cc1,0.0%,-9.8%,.,.,.,.,.,.
SMILES,Cruzain Triton,Cruzain inh noDet,Giardia FBPA inh-1,Giardia growth,Mammal cell tox,Giardia FBPA inh-2,Rabbit FBPA inh,GAPDH counter
OC(COC(c1ccc(F)cc1)c1ccc(F)cc1)CN1CCCC(C(F)(F)F)C1 (stereo not drawn),.,.,14.1µM*,?,-3.2%,2.1%,4.2%,-4.7%
O=C(NC(=S)Nc1ccccc1[N+](=O)[O-])c1cncc(Br)c1,.,.,7.94µM*,11.2µM*,-3.8%,6.3%,4.5%,9.4%
CCC1CN(C(=O)C2CCN(S(=O)(=O)c3c(C)noc3/C=C/c3ccccc3F)CC2)c2cc(C)ccc2O1 (stereo not drawn),-4.1%,?,.,.,.,.,.,.
Cc1c(Cl)cccc1NC(=O)CSc1ncccc1C(=O)Oc1ccccc1Cl,0.9%,-15.8%,.,.,.,.,.,.
C/C(=N\NC(=O)c1ccc(Cl)c(Cl)c1)c1ccccn1,.,.,?,-2.6%[38.3 µM],2.91µM*,0.6%,-3.9%,1.2%
COCCCNC(=O)/C(C#N)=C1\N=C(NC(=O)c2cccs2)c2ccccc21,.,.,-11.3%,.,.,.,.,.
COc1cccc(CNC(=O)c2ccc(-c3nc(COc4ccccc4)c(C)o3)cc2)c1,-5.4%,19.6%,.,.,.,.,.,.
Cc1cccc(C(=O)NC(C(=O)Nc2nc(-c3ccccn3)cs2)C(C)C)c1 (stereo not drawn),.,.,-11.6%,.,.,.,.,.
NCCCCCCC(O)(P(=O)(O)O)P(=O)(O)O,.,.,2.4%,.,.,.,.,.
Cc1ccc(N2C(=O)CSC23C(=O)N(Cc2ccccc2F)c2ccccc23)cc1F (stereo not drawn),-8.9%,-5.8%,.,.,.,.,.,.
O=C(/C=C/c1ccco1)Nc1nc(-c2ccccn2)cs1,.,.,17.7µM*,?,?,-12.8%,-10.5%,-7.2%
O=C1C=C(NCc2ccccc2)CCC1,1.3%,-4.5%,3.0%,.,.,.,.,.
Cn1c(=O)c2c([nH]c(=S)n2CCCc2ccccc2)n(C)c1=O,.,.,10µM*,-19.5%[10.4 µM],4.1%,6.1%,-17.3%,16.1%
Brc1ccccc1OCCN1CCOCC1,.,.,28.2µM*,31.5%,-0.2%,1.4%,-6.9%,6.9%

# Screens from PubChem BioAssay.
